Measured values as given in PubChem BioAssay.

Assay: MRP1 drug-resistance reversers in H69AR cells – cell-based, doxorubicin co-treatment, pilot screen (AID 601)
Conditions: H69AR cells + 2 uM doxorubicin, CellTiter-Glo, 72 h; measured here: viability with 2 uM doxorubicin; at 10 µM; stronger effect = lower value

Structure (SMILES)	viability
O=c1[nH]c2ccccc2nc1NCCN1CCOCC1	89.1%
c1ccc(Nc2ccccc2Nc2ccccn2)nc1	99.2%
COc1ccc(-n2c(COc3cccc(C)c3)nnc2SCC(=O)NCc2ccco2)cc1	95.7%
C=CCc1cc(C(=O)N2CCCCC2)ccc1O	108%
CCCC(=O)Nc1ccc2oc(-c3cccnc3)nc2c1	96%
Cc1ccccc1-n1c(=O)cc(N2CCN(C(=O)c3ccco3)CC2)[nH]c1=O	88.5%
O=C(O)CN1C(=O)C2(OCCCO2)c2ccccc21	85.4%
CC(C)(C)C(=O)/C=C(\N)c1ccccn1	97.8%
CCOC(=O)C1CCCN(c2c(N3CCN(c4ccccn4)CC3)c(=O)c2=O)C1 (stereo not given)	86.5%
CC1CCN(S(=O)(=O)c2ccc(S(=O)(=O)NCC(=O)C(C)(C)C)cc2)CC1	85.3%
O=C(CSc1nnc2scc(-c3ccccc3)n12)N1CCN(Cc2ccccc2)CC1	70%
CC1(C)CNC(=O)CC(C)(C)N1O	92.6%
Cc1cc(NC(=O)CCOc2ccccc2)no1	85.7%
CCOc1ccc2cc(C#N)c(SCC(=O)N3CCCC3)nc2c1	75.8%
COc1cccc(Oc2cnc(N)nc2-c2ccc(OC)cc2O)c1	58.2%
CCOC(OCC)P(=O)(C(C)C)C(C)C	88.6%
O=C1C(C=NCCCn2ccnc2)=C(O)c2ccccc21	82%
CCCN(S(=O)(=O)c1ccc(OCC)cc1)S(=O)(=O)c1cccs1	84%
N#Cc1nc(COc2ccc(Br)cc2)oc1N1CCCC1	86.7%
CCOC(=O)N1CCN(Cc2cc(=O)oc3ccc4ccccc4c23)CC1	79.6%
